Experimental data as given in PubChem BioAssay (Tox21).
The source made the active and inactive calls. Entries that show only a call come without a potency. Unless noted, the call rests on the fitted dose curve; in most records, active means well fitted curve in the direction sought with a large enough effect in the repeat runs; inconclusive means weak or mixed curves; inactive means no such curve, though single readings can be large; an effect the other way counts as inactive or inconclusive.

Assays:
[1] = qHTS assay to identify small molecule antagonists of the glucocorticoid receptor (GR) signaling pathway - cell viability counter screen (AID 720693); further: nearly all actives have a fitted effect of over 55% in size
[2] = qHTS assay for identifying genotoxic compounds that show differential cytotoxicity against isogenic chicken DT40 cell lines with known DNA damage response pathways - wild type cell line (AID 743012); further: nearly all actives have a fitted effect of over 60% in size; further: potency means the concentration at half of the fitted maximal effect
Method in brief: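 Viability by ATP luminescence (CellTiter-Glo, 30 min RT) after 40 h compound treatment at 37 C/5% CO2, using 300 parental DNA repair-proficient DT40 cells per well.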

[3] = qHTS assay for identifying genotoxic compounds that show differential cytotoxicity against isogenic chicken DT40 cell lines with known DNA damage response pathways - Rev3 mutant cell line (AID 743014); further: nearly all actives have a fitted effect of over 55% in size; further: potency means the concentration at half of the fitted maximal effect
[4] = qHTS assay for identifying genotoxic compounds that show differential cytotoxicity against isogenic chicken DT40 cell lines with known DNA damage response pathways - Rad54/Ku70 mutant cell line (AID 743015); further: nearly all actives have a fitted effect of over 60% in size; further: potency means the concentration at half of the fitted maximal effect
[5] = qHTS assay to identify small molecule antagonists of the androgen receptor (AR) signaling pathway - cell viability counter screen (AID 743033; further: nearly all actives have a fitted effect of over 45% in size)
[6] = qHTS assay to identify small molecule antagonists of the androgen receptor (AR) signaling pathway using the MDA cell line - cell viability counter screen (AID 743041; further: nearly all actives have a fitted effect of over 45% in size; further: potency means the concentration at half of the fitted maximal effect)
Method in brief: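 qHTS viability read-out; MDA-kb2 AR-luc; R1881-stimulated; 16 h exposure at 37C, 0% CO2; CellTiter-Fluor, 30 min; fluorescence intensity.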

[7] = tested on: thyroid hormone receptor (rat, GH3 cells); test: qHTS assay to identify small molecule agonists of the thyroid receptor (TR) signaling pathway (AID 743066; calls by dose curve)
[8] = qHTS assay to identify small molecule antagonists of the estrogen receptor alpha (ER-alpha) signaling pathway - cell viability counter screen (AID 743074; calls by dose curve; further: nearly all actives have a fitted effect of over 45% in size)
[9] = target: Estrogen receptor (Homo sapiens) (UniProt P03372); test: qHTS assay to identify small molecule agonists of the estrogen receptor alpha (ER-alpha) signaling pathway (AID 743075; calls by dose curve; further: potency means the concentration at half of the fitted maximal effect)
Sequence of Estrogen receptor (Homo sapiens) (P03372 whole entry, looked up): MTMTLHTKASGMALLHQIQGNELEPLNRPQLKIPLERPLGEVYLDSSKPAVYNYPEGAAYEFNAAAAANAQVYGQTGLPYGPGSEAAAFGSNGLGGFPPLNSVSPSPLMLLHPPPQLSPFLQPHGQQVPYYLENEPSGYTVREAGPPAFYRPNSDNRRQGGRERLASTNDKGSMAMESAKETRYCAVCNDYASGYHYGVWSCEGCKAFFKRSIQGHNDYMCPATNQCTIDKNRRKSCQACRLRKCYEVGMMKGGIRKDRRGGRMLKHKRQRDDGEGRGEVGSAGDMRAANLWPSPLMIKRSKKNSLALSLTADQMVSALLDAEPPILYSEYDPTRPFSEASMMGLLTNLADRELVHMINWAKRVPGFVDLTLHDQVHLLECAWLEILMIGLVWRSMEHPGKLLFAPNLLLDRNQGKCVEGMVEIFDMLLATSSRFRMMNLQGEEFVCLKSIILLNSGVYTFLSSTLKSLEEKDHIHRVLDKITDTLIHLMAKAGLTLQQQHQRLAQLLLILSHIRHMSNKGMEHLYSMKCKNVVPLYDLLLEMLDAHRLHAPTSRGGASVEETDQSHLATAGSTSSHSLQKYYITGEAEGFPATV

[10] = target: Estrogen receptor (Homo sapiens) (UniProt P03372); test: qHTS assay to identify small molecule agonists of the estrogen receptor alpha (ER-alpha) signaling pathway using the BG1 cell line (AID 743079); details: BG1Luc4E2 cells, ERE-luciferase agonist, 22 h; activation: at 70.3 µM (top of the series); further: nearly all actives have a fitted effect of over 20% in size; further: potency means the concentration at half of the fitted maximal effect
[11] = qHTS assay to identify small molecule antagonists of the estrogen receptor alpha (ER-alpha) signaling pathway using the BG1 cell line (AID 743080; calls by dose curve;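 further: BG1 cells stimulated with 17beta-estradiol alongside compound; nearly all actives have a fitted effect of over 25% in size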)
Method in brief: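 Quantitative HTS on the Tox21 10K library: BG1 cells with endogenous ER-alpha and ERE-luciferase reporter, 17beta-estradiol stimulation, 21.5 h compound exposure, luminescence endpoint with parallel fluorescence cytotoxicity counter-read.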

[12] = qHTS assay to identify small molecule antagonists of the estrogen receptor alpha (ER-alpha) signaling pathway using the BG1 cell line - cell viability counter screen (AID 743081);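 further: compound given together with 17beta-estradiol as the ER stimulus; nearly all actives have a fitted effect of over 45% in size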; further: potency means the concentration at half of the fitted maximal effect
Aromatase (Homo sapiens) = Aromatase (Homo sapiens) (UniProt P11511); test: qHTS assay to identify aromatase inhibitors (AID 743083); further: nearly all actives have a fitted effect of over 55% in size; further: potency means the concentration at half of the fitted maximal effect
Sequence of Aromatase (Homo sapiens) (P11511 whole entry, looked up): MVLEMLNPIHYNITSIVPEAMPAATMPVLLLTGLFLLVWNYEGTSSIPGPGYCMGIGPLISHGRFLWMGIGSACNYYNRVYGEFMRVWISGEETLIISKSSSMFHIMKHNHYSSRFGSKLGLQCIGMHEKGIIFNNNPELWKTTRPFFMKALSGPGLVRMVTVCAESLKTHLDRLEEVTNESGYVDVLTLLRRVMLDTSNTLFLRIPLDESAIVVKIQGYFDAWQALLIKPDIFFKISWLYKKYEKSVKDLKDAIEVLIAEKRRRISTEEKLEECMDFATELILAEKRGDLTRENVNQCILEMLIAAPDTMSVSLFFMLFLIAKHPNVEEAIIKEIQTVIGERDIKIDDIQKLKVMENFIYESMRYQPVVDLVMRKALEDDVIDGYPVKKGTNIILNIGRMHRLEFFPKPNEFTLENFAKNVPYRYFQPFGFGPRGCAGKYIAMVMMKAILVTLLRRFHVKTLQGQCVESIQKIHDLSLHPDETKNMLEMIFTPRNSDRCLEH

[13] = qHTS assay to identify small molecule antagonists of the thyroid receptor (TR) signaling pathway - cell viability counter screen (AID 743064); further: nearly all actives have a fitted effect of over 50% in size; further: potency means the concentration at half of the fitted maximal effect
Method in brief: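 GH3.TRE-Luc rat pituitary cells carrying a TRE-luciferase reporter were treated with compound plus 1 nM T3 (final) for 23.5 h at 37 °C. Viability was then read in the same wells by CellTiter-Fluor fluorescence after a further 30 min.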

[14] = qHTS assay to identify small molecule antagonists of the thyroid receptor (TR) signaling pathway (AID 743065); further: nearly all actives have a fitted effect of over 55% in size; further: potency means the concentration at half of the fitted maximal effect
Method in brief: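 GH3.TRE-Luc rat pituitary cells carrying two TR response elements driving luciferase were plated for 4 h, given compound plus 1 nM T3 (final), and incubated 23.5 h at 37 C. ONE-Glo luminescence measured reporter inhibition; CellTiter-Fluor fluorescence tracked cytotoxicity.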

[15] = target: Estrogen receptor (Homo sapiens) (UniProt P03372); test: qHTS assay to identify small molecule antagonists of the estrogen receptor alpha (ER-alpha) signaling pathway (AID 743069; active means well fitted curve in the direction sought with a large enough effect in the signal ratio in the repeat runs, not every such curve was filed as active; inconclusive means weak or mixed curves, or effect the other way; inactive means no such curve, though single readings can be large or run the other way; the % refers to the signal ratio)
Method in brief: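 Screening used a UAS-driven beta-lactamase reporter integrated into HEK293 cells expressing ER-alpha, stimulated with 17beta-estradiol alongside test compounds over 18 hr at 37C; signal came from LiveBLAzer B/G FRET fluorescence.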

[16] = target: Androgen receptor (Homo sapiens) (UniProt P10275); test: qHTS assay to identify small molecule agonists of the androgen receptor (AR) signaling pathway (AID 743036; active means well fitted activation curve with a large enough effect in the signal ratio in the repeat runs, with a control signal flat, not every such curve was filed as active; inconclusive means weak or mixed curves, or effect the other way; inactive means no such curve, though single readings can be large or run the other way; the % refers to the signal ratio)
Sequence of Androgen receptor (Homo sapiens) (P10275 whole entry, looked up): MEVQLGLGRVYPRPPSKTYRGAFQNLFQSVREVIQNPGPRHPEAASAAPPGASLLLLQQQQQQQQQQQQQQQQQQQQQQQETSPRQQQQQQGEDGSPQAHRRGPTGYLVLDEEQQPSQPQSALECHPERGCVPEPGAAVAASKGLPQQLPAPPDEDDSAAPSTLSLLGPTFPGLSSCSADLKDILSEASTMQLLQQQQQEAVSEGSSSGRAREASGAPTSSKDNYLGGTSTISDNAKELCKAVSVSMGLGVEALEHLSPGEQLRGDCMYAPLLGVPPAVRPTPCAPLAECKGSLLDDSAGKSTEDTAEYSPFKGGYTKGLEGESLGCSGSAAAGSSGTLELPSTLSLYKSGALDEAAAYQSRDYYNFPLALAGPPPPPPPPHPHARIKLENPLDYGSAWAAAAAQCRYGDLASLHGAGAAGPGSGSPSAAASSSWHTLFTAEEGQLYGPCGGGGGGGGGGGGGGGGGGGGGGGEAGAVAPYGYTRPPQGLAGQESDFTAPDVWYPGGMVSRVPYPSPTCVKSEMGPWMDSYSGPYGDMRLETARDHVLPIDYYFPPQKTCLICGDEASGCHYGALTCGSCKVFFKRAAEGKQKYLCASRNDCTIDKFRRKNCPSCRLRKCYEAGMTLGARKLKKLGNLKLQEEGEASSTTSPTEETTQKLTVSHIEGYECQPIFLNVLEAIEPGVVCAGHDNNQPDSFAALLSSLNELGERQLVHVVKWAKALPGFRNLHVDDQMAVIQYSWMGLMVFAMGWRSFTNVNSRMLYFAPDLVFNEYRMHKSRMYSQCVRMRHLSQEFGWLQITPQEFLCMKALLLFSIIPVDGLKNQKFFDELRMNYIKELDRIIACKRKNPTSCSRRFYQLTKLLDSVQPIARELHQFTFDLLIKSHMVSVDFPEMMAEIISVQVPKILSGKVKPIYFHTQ
Method in brief: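 HEK293 cells stably carrying a UAS-driven beta-lactamase reporter (GeneBLAzer AR-UAS-bla-GripTite) were plated at 2,000 cells/well, rested 4 h at 37C, then exposed to compounds in DMSO for 16 h. LiveBLAzer B/G FRET substrate was added for 2 h at room temperature; fluorescence read.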

[17] = target: Androgen receptor (Homo sapiens) (UniProt P10275); test: qHTS assay to identify small molecule agonists of the androgen receptor (AR) signaling pathway using the MDA cell line (AID 743040; further: nearly all actives have a fitted effect of over 20% in size)
Method in brief: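 Agonist activity is measured as luciferase luminescence in human MDA-kb2 cells whose MMTV reporter responds to both AR and GR. Compounds in DMSO incubate 16 h at 37C, 0% CO2, and ONE-Glo is read after 30 min.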

SMILES	Potency [1]	Potency [2]	Potency [3]	Potency [4]	Potency [5]	Potency [6]	Potency [7]	Potency [8]	Potency [9]	Potency [10]	Potency [11]	Potency [12]	Potency (Aromatase (Homo sapiens))	Potency [13]	Potency [14]	Potency [15]	Potency [16]	Potency [17]
O=C(O)c1cc(O)c2c(c1)[O][Bi][O]2	inactive	inactive	inactive	inactive	inactive	inactive	inactive	inactive	0.012 µM [inconclusive] (active)	0.0019 µM (active)	inactive	inactive	inactive					
CCOC(=O)CN[C@@H](C(=O)N1CC[C@H]1C(=O)NCc1ccc(/C(N)=N/O)cc1)C1CCCCC1	inactive	inactive	inactive	inactive	inactive	inactive		inactive	inactive	inactive	inactive	inactive	inactive					
C[Se]CCC(N)C(=O)O (configuration not stated)	inactive	inactive	inactive	inactive	inactive		inactive	inactive	inactive	inactive	inactive	inactive	inactive	inactive	inactive	inactive		
CCCCCCCCCCCC(=O)N(CCO)CCO	inactive	29.8 µM (active)	26.6 µM (active)	26.6 µM (active)	inactive	inactive	inactive	inactive	inactive	inactive	inactive	inactive	inactive					
CC1(C)S[C@@H]2[C@H](NC(=O)C(C(=O)O)c3ccsc3)C(=O)N2[C@H]1C(=O)O (some centres not stated)	inactive	inactive	inactive	inactive	inactive	inactive		inactive	inactive	inactive	inactive	inactive	inactive			inactive		
CC1C(=O)CC2C3(C)CCC2(C(C)C(=O)O)C(=O)C13 (configuration not stated)	inactive	inactive	inactive	inactive	inactive	inactive		inactive	inactive	inactive	inactive	inactive	inactive					
CC(C)(C)NCC(O)c1ccc(O)c(CO)n1 (configuration not stated)	inactive	inactive	inactive	inactive	inactive	inactive	inactive	inactive				inactive			inactive			
Cc1cc(C(=O)NNCc2ccccc2)no1	inactive	inactive	inactive	inactive	inactive	inactive		inactive	inactive	5.07 µM (active)		inactive	inactive			inactive		
CCCCCCCCCCCCCCCCCCCCCCO	inactive	inactive	inactive	inactive		inactive	inactive	inactive				inactive	inactive	inactive	inactive			
CCCCC/C=C\C/C=C\C/C=C\CCCCC(=O)O	inactive	inactive	inactive	inactive	inactive		inactive	inactive				inactive	inactive					
OC[C@@H](O)C(O)[C@H](O)CO	inactive	inactive	inactive	inactive		inactive	inactive	inactive				inactive	inactive	inactive	inactive			
Cc1cc(-c2ccc(N=Nc3c(S(=O)(=O)O)cc4cc(S(=O)(=O)O)cc(N)c4c3O)c(C)c2)ccc1N=Nc1c(S(=O)(=O)O)cc2cc(S(=O)(=O)O)cc(N)c2c1O	inactive	9.44 µM (active)	7.5 µM (active)	10.6 µM (active)		13.3 µM (active)	inactive		inactive			21.1 µM (active)	11.9 µM (active)	23.7 µM (active)	11.9 µM (active)	inactive		
C=C1CC[C@@H]2[C@](C)(CO)[C@H](O)CC[C@@]2(C)[C@@H]1C/C=C1/C(=O)OC[C@H]1O	inactive	5.96 µM (active)	8.41 µM (active)	5.96 µM (active)		inactive		inactive	inactive	inactive		inactive	inactive	21.1 µM (active)	23.7 µM (active)	inactive	inactive	inactive
COc1ccc2cc([C@H](C)CO)ccc2c1	inactive	inactive	inactive	inactive		inactive	inactive	inactive	inactive	33.5 µM (active)		inactive	inactive	inactive	inactive	inactive		
